Most compounds without a hit are left out; they make up all but 8% or so of the library.
HT1080-NT tox – kills 2HG-producing HT-1080-NT fibrosarcoma cells. HT-1080-NT fibrosarcoma viability, CellTiter-Glo ATP luminescence, 48 h. Potency, µM (top dose mostly 46.1 µM), without a hit: at the top dose activity, negative = less viability, hits mostly cytotoxic. 1.6% of 360,000 active. AID 686970;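 further: NT is the 2HG producing partner of a matched IDH1 knockdown line; 0% = DMSO-treated cells and -100% = media-only wells without cells; nearly all actives have a fitted effect of over 55% in size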
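Read-out is CellTiter-Glo luminescence after 10 minutes at room temperature, following 48 hours' compound treatment of HT-1080-NT cells (750 cells/well, RPMI, 5% FBS, 37 degrees C).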
SW480 rereplic – induces DNA re-replication in SW480 colon adenocarcinoma cells | SW480 DNA re-replication, Hoechst DNA content imaging, 48 h | Potency, µM (highest dose often 46.1 µM), for inactives: at the highest dose re-replication activation, most hits filed as activators | 1.8% of 340,000 active; further: % of control where 0% means no effect; nearly all actives have a fitted effect of over 55% in size
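DNA re-replication was detected as more nuclei of elevated Hoechst intensity after 48 hr exposure to compound (23 nL pinned per well of 250 cells).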
MCF10A rereplic – DNA re-replication induction in MCF 10a cells | Potency, µM (doses to about 46.1 µM), for inactives: at the highest dose activity, positive = re-replication, most hits filed as activators | AID 624296 | MCF 10A DNA re-replication, Hoechst nuclear intensity, 48 h | 2.9% of 350,000 active; further: % of control where 0% means no effect; nearly all actives have a fitted effect of over 50% in size
HT1080 IDH1KD tx – toxicity to HT-1080 IDH1 knockdown cells (counter line); AID 686971; 2% of 360,000 active; HT-1080 IDH1 knockdown viability, ATP luminescence, 48 h; Potency, µM (series often up to 46.1 µM), for inactives: at the highest dose activity, negative = toxicity, hits mostly cytotoxic;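 further: 0% = DMSO wells and -100% = cell-free medium wells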
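In this qHTS, HT-1080 cells depleted of IDH1 are exposed for 48 h at 37 °C to compound titrations. Toxicity is scored from CellTiter-Glo luminescence, with DMSO as full viability and medium alone as none.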
KB-3-1 tox – KB-3-1 parental cell cytotoxicity; KB-3-1 viability, CellTiter-Glo ATP luminescence, 72 h; 1.4% of 400,000 active; AID 1347075; Potency, µM (titrated, usually from 46.1 µM), actives largely listed as cytotoxic; further: on the % scale 0 is the no-effect control and ±100 the full control effect; nearly all actives have a fitted effect of over 60% in size
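Cytotoxicity measured as CellTiter-Glo luminescence after 72 h at 37 C. Compound titrations were pinned onto drug-naive KB-3-1 parental adenocarcinoma cells grown in DMEM with 10% FBS, and normalized data fitted to concentration-response curves.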
KB-V1 MDR tox – KB-V1 MDR subline cytotoxicity. KB-V1 MDR cells viability, CellTiter-Glo, 72 h. Potency, µM (highest dose often 46.1 µM), hits mostly cytotoxic. 3.4% of 400,000 active; further: on the % scale 0 is the no-effect control and ±100 the full control effect; nearly all actives have a fitted effect of over 60% in size
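KB-V1 cells (P-gp-expressing MDR subline of KB-3-1) in phenol-red-free DMEM with 10% FBS were exposed to library compounds over a concentration series for 72 h at 37 degrees C. Viability read by CellTiter-Glo luminescence; concentration-effect curves fitted after normalization.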
* marks the source's active call; other numbers are inactive results; i = inactive; ? = inconclusive; . = no result given. The call rests on the fitted dose curve; in most records, active means well fitted curve in the direction sought with a large enough effect; inconclusive means small, poorly fitted or top-dose-only effect, or another doubt; inactive means no such curve, though single readings can be large; an effect the other way counts as inactive or inconclusive. Potency means the concentration at half of the fitted maximal effect.

SMILES | HT1080-NT tox | SW480 rereplic | MCF10A rereplic | HT1080 IDH1KD tx | KB-3-1 tox | KB-V1 MDR tox
CCOC(=O)c1cc(-c2ccc(F)cc2)n(CCC(=O)Nc2nc3ccc(OC)cc3s2)c1C | . | . | . | . | i | ?
COc1cc(Cl)c(NC(=O)c2cc(S(=O)(=O)N3CCCCC3)c[nH]2)c(OC)c1 | . | . | . | . | i | i
COc1cc(/C=N/NC(=O)c2cccc([N+](=O)[O-])c2)ccc1OCc1ccccc1 | 13.9% | -6.9% | 1.3% | 4.4% | i | ?
CCN(Cc1ccccc1)c1ccc(/C=N/NC(=O)c2cccc(S(=O)(=O)N3CCOCC3)c2)cc1 | ? | 15.0% | ? | 20.6µM* | ? | ?
Cc1ccc2nc(-c3cccc(NC(=O)c4cccc5ccccc45)c3)oc2c1 | . | . | . | . | i | i
COc1cccc(NC(=O)c2sc3nc(N4CCOCC4)c4c(c3c2N)CCCC4)c1 | -0.5% | 8.4% | 2.31µM* | -4.3% | i | i
COc1ccc(Nc2nc(NCc3ccco3)nc(N)c2[N+](=O)[O-])cc1 | 0.5% | -70.6% | -22.2% | 7.1% | i | i
O=[N+]([O-])c1ccc(NN=Cc2cc(Br)ccc2O)nc1 | 7.31µM* | 0.731µM* | 11.0% | 4.61µM* | i | ?
CCN(c1ccccc1)S(=O)(=O)c1ccc(C(=O)NC2CCN(Cc3ccccc3)CC2)cc1 | -16.6% | ? | ? | ? | 16.4µM* | ?
COc1ccc(-c2nnc(C3CCN(C(=O)c4ccccc4F)CC3)o2)cc1 | . | . | . | . | i | i
O=C(Nc1ccc(Br)cc1F)c1ncoc1-c1ccco1 | . | . | . | . | i | i
COc1ccc(OC)c(C(=O)Cn2nnc(-c3ccc(N4CCOCC4)cc3)n2)c1 | 1.1% | 10.4% | ? | 7.3% | 20.6µM* | i
COc1ccccc1C(=O)NC1(C(F)(F)F)C(=O)Nc2c1c(=O)[nH]c(=O)n2-c1ccccc1 (centres undefined) | . | . | . | . | i | i
CCOC(=O)C1=C(C)NC(C)=C(C(=O)OCC)C1c1cc2ccc(C)cc2[nH]c1=O | 18.4µM* | ? | ? | 8.2µM* | 6.51µM* | i
FC(F)(F)c1nnc(-c2ccccc2)nc1Sc1ccccc1 | ? | ? | 5.17µM* | ? | i | i
CCCCCn1c(CN2CCN(c3cccc(Cl)c3)CC2)nc2c1c(=O)[nH]c(=O)n2C | ? | ? | 11.6% | ? | 23.1µM* | ?
CCc1ccc2oc(C(=O)Nc3c(C)n(C)n(-c4ccccc4)c3=O)cc(=O)c2c1 | . | . | . | . | i | i
CC(=O)c1ccc(Nc2nc(C(N)Cc3ccc(N)cc3)cs2)cc1 (centres undefined) | -7.1% | . | . | 0.0% | i | i
CCOC(=O)c1c(C)sc(-c2c(-c3ccc4c(c3)OCCO4)[nH]c3c2c(=O)n(C)c(=O)n3C)c1O | . | . | . | . | i | i
COC(=O)c1ccc(NC(=O)CC2C(=O)N(c3ccc(C)cc3)C(=O)N2CC(C)C)cc1 (centres undefined) | 3.5% | 6.5% | -3.2% | -19.0% | i | 23.1µM*
O=C(N/N=C/c1ccccn1)c1cc(-c2ccccc2)nc2ccccc12 | 0.0% | ? | ? | -19.4% | i | i
CC(=O)Nc1cc2ccccc2oc1=O | 17.8% | -1.4% | -5.1% | 15.9% | i | i
COc1ccccc1NC(=O)C(=O)/C=C(\O)c1ccccc1 | -5.6% | -5.0% | -16.8% | 10.4% | i | 18.4µM*
COc1cc(C(C[N+](=O)[O-])c2c(-c3ccccc3)cc3ccccn23)cc(OC)c1OC (centres undefined) | ? | 11.6µM* | ? | -1.6% | ? | i
COc1ccc(N(C)S(=O)(=O)c2cccc3cccnc23)c(OC)c1 | 11.2µM* | 20.6µM* | 8.2µM* | 8.91µM* | ? | ?
SMILES | HT1080-NT tox | SW480 rereplic | MCF10A rereplic | HT1080 IDH1KD tx | KB-3-1 tox | KB-V1 MDR tox
COc1cccc(Cn2c(=O)cc(C)c3c(C)nn(-c4ccc(C)cc4)c32)c1 | . | . | . | . | i | i
O=C(c1ccc(Cl)c(S(=O)(=O)NCc2ccccc2)c1)N1CCN(c2ccccn2)CC1 | ? | 20.8% | -7.2% | ? | i | 4.11µM*
Cc1cccn2cc(CNc3ccccc3)nc12 | 2.1% | -3.2% | 12.9% | 10.9% | i | ?
O=C(Nc1ccc(F)c(Cl)c1)Nc1csc2ccccc12 | 9.2µM* | 11.6% | ? | 6.51µM* | ? | 11.6µM*
Cc1ccc(NC(=O)Cn2cccc2)cc1C | 12.5% | -2.3% | -3.5% | -9.4% | i | i
Cc1ccc(C(=O)NC(=S)N2CC(C)OC(C)C2)cc1[N+](=O)[O-] (centres undefined) | 3.55µM* | ? | -2.4% | 2.82µM* | i | ?
C=CCCC(=O)Nc1ccc(Br)cn1 | ? | 16.4µM* | 9.2µM* | ? | ? | ?
O=C(NCc1cccs1)C1CCN(C(=O)N2CCOc3ccccc32)CC1 | . | . | . | . | i | i
CN1C2CCC1/C(=C\c1ccc(F)cc1)C(=O)/C2=C/c1ccc(F)cc1 | -1.8% | ? | 1.9% | 9.9% | ? | 23.1µM*
O=C(CCSCc1ccc(Cl)cc1)NCc1ccco1 | 9.3% | -6.4% | 10.9% | 10.6% | i | i
O=C(Cn1c(=O)n(-c2ccc(F)c(Cl)c2)c(=O)c2sc3ccccc3c21)NC1CCCC1 | . | . | . | . | i | i
O=C(CSCc1c(Cl)cccc1Cl)Nc1ccc2c(c1)OCCO2 | 4.2% | ? | -29.7% | -5.7% | ? | 10.3µM*
O=C(N/N=C/c1ccc2c(c1)OCO2)c1cc(-c2ccc(F)cc2)nc2ccccc12 | ? | ? | 3.66µM* | ? | ? | 8.2µM*
CCOc1ccccc1CNC(=O)C1CCN(S(=O)(=O)c2ccc3c(ccn3C)c2)CC1 | . | . | . | . | i | i
Cc1ccc(NC(=O)Cn2c(=O)n(Cc3nc(-c4ccccc4)no3)c(=O)c3cc4c(cc32)OCO4)cc1C | . | . | . | . | i | i
Cc1noc(C)c1C(=O)OCC(=O)c1c[nH]c2ccccc12 | -0.5% | 0.7% | 0.2% | 0.8% | i | i
Cc1ccc2c(n1)sc1c(-c3ccccc3)c(C#N)c(N)nc12 | -24.8% | 7.31µM* | 5.01µM* | -20.7% | i | i
CCN1CCN(C(=O)c2cnn(-c3ccc(F)cc3)c2-n2cccc2)CC1 | . | . | . | . | i | i
Cc1cccc(CNC(=O)C(=O)Nc2ccccc2C)c1 | . | . | . | . | i | i
CCc1c(C)nc(Nc2nc(C)c3cc(OC)ccc3n2)[nH]c1=O | 14.7% | -13.4% | ? | 7.1% | i | ?
